Inconclusive results are not listed. The source made the active and inactive calls. Calls come from the whole dose curve; as a rule, active = well fitted curve in the direction sought with a large enough effect; inconclusive = small, poorly fitted or top-dose-only effect, or another doubt; inactive = no such curve, though single readings can be large; an effect the other way counts as inactive or inconclusive.
Tests used:
[1] = qHTS for inhibitors of adenylyl cyclases using a fission yeast platform: a pilot screen against the NCATS LOPAC library (AID 1347410)
In short: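 Read-out: fbp1-GFP fluorescence by laser scanning cytometry (488 nm laser), a gain of signal when AC/cAMP-PKA signalling is inhibited. Strain CHP2027 expressing AC9, GNAS and PDE4D2; compounds at up to 57 µM; 18 h, 30C.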

[2] = Validation qHTS assay for inhibitors of Activation Induced Cytidine Deaminase (AID): UDG Counterscreen signal (AID 1347427)
In short: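 Fluorescence at 560 nm excitation, 665 nm emission reports UDG signal after 250 mM NaOH (2x) addition and 30 min. Enzymes (AID 1 uM, UDG 2 U/mL, at 4/3x) preincubated 10 min with compound, then 4 h with 4x 250 nM DJC20/DJC23 substrate at room temperature.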

[3] = target: Single-stranded DNA cytosine deaminase (Homo sapiens) (UniProt Q9GZX7); assay: Validation qHTS assay for inhibitors of Activation Induced Cytidine Deaminase (AID): AID signal (AID 1347429); note: potency is the fitted concentration of half-maximal effect
Chain of Single-stranded DNA cytosine deaminase (Homo sapiens) (Q9GZX7 whole entry, looked up): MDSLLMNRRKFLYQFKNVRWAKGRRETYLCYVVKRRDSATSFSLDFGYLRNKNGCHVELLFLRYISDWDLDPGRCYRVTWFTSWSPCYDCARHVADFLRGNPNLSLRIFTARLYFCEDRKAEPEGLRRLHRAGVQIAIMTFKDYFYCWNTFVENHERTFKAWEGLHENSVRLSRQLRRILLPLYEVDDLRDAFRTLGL
In short: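 Steps: dispense AID with UDG; pin-transfer compound up to 114 uM final; add DJC20/DJC23 substrate and hold 4 hr at room temperature; add NaOH, hold 30 min; read FRET signal (540/590 nm).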

[4] = Primary qHTS for inhibitors of La Crosse Virus (LACV) - induced cell death in SH-SY5Y cells (AID 1508616); note: potency is the fitted concentration of half-maximal effect
In short: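 SH-SY5Y, 6000 cells/well; cpd via pin tool in DMSO; LACV 0.01 MOI; 6 d 37C 5% CO2; ATPLite, 5 min RT; luminescence normalized to ±virus DMSO controls.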

[5] = target: Calcium and integrin-binding protein 1 (Homo sapiens) (UniProt Q99828); assay: Validation qHTS for Identification of Calcium Integrin Binding protein 1 (CIB1) Competitor (AID 1508618)
Chain of Calcium and integrin-binding protein 1 (Homo sapiens) (Q99828 whole entry, looked up): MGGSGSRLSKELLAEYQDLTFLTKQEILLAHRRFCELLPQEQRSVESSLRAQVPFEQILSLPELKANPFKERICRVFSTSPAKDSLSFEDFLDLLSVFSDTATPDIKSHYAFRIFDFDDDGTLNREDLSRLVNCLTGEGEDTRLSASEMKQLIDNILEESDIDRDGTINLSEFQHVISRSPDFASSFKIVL
In short: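 In this qHTS validation, the LOPAC set (up to 114 uM) was tested for blocking CIB1 binding to a fluorescein-tagged alphaIIb peptide, with FP detection at 480/540 nm.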

Measured: Potency

CC1OC1P(=O)(O)O (configuration not stated)
inactive: all assays above

CCC(CO)Nc1nc(NCc2ccccc2)c2ncn(C(C)C)c2n1 (configuration not stated)
inactive: [1]

O=c1[nH]c2cc(C(F)(F)F)ccc2n1-c1cc(C(F)(F)F)ccc1O
inactive: [1] | [2] | [3]

CC1(C)CCC=[N+]1[O-]
not listed: [4]
inactive: all other assays above

NC[C@H]1O[C@@H](n2cnc3c(N)ncnc32)[C@H](O)[C@@H]1O
not listed: [2]
inactive: all other assays above

O=C(/C=C/c1ccc(O)cc1)c1ccc(O)cc1O
inactive: [1] | [3] | [5]

COC1=C(OC)C(=O)c2ccccc2C1=O
active: [3] 50.1 µM
inactive: [1] | [4] | [5]

O=C(c1ccc(Cl)cc1)N1CCN(c2ccc([N+](=O)[O-])c3ncccc23)CC1
not listed: [4]
inactive: all other assays above

c1cnc2c(c1)ccc1cccnc12
inactive: [1] | [2] | [5]

C#C[C@]1(O)CC[C@H]2[C@@H]3CCC4=Cc5oncc5CC4(C)[C@H]3CCC21C (some centres not stated)
inactive: [1] | [4]

CN1C2CCC1CC(OC(=O)C(O)c1ccccc1)C2 (configuration not stated)
not listed: [2]
inactive: all other assays above

O=C(Nc1cccc(C(=O)Nc2ccc(S(=O)(=O)O)c3cc(S(=O)(=O)O)cc(S(=O)(=O)O)c23)c1)Nc1cccc(C(=O)Nc2ccc(S(=O)(=O)O)c3cc(S(=O)(=O)O)cc(S(=O)(=O)O)c23)c1
inactive: [1] | [3] | [4]

NC(N)=NC(=O)c1nc(Cl)c(N2CCCCCC2)nc1N
not listed: [4]
inactive: all other assays above

C=C[C@H]1CN2CC[C@@H]1C[C@@H]2[C@@H](O)c1ccnc2ccc(OC)cc12
inactive: [1] | [4]

C[N+]1(C)C2CC(OC(=O)[C@H](CO)c3ccccc3)CC1C1OC12 (some centres not stated)
inactive: [1] | [4] | [5]

COC(=O)c1c(C)[nH]c(C)c1C(=O)c1ccccc1Cc1ccccc1
not listed: [2]
inactive: all other assays above

COc1cccc(OC)c1OCCNCC1COc2ccccc2O1 (configuration not stated)
inactive: [1] | [3] | [5]

O=c1[nH]c2cc([N+](=O)[O-])c([N+](=O)[O-])cc2[nH]c1=O
inactive: [1] | [3] | [4]

O=C(/C=C/c1ccc(O)c(O)c1)OCCc1ccccc1
active: [4] 631 nM
inactive: [1] | [3] | [5]

O=[N+]([O-])c1ccc2c(c1)S(=O)(=O)C=C2
inactive: [1] | [3]

Cc1cc(NC(=O)Nc2ccc3c(ccn3C)c2)sn1
not listed: [2]
inactive: all other assays above

CN(C)c1ccc(/C=C2\C(=O)Nc3ccccc32)cc1
not listed: [2]
inactive: all other assays above

Fc1ccc(C(OCCCc2cnc[nH]2)c2ccc(F)cc2)cc1
inactive: [1] | [3] | [5]

COc1cccc(C(=O)NCCN2CCN(c3ccc(Cl)cc3)CC2)c1
not listed: [2]
inactive: all other assays above

CN1CCc2cccc3c2C1Cc1ccc(O)c(O)c1-3 (configuration not stated)
not listed: [2]
inactive: all other assays above

CC(=O)N[C@H](C(=O)O)C(C)(C)SN=O
not listed: [4]
inactive: all other assays above

CN(C)C(N)=NCCC[C@H](N)C(=O)O
not listed: [4]
inactive: all other assays above

NC(=O)C(=O)O
inactive: [1] | [3] | [5]

CO/N=C(\C(=O)N[C@@H]1C(=O)N2C(C(=O)O)=C(COC(C)=O)CS[C@H]12)c1csc(N)n1
not listed: [2]
inactive: all other assays above

CCCCCCCCc1ccc(-c2ccc(C(=O)O)cc2)cc1
not listed: [2]
inactive: all other assays above

CC(C)Cc1ccc([C@H](C)C(=O)O)cc1
inactive: [1] | [4]

Cc1cc(NC2CCCCC2)nc(-n2nc(C)cc2C)n1
inactive: [1] | [3] | [5]

Cn1ncc(S(=O)(=O)Cc2ccccc2)c(Br)c1=O
not listed: [4]
inactive: all other assays above
